# Source: PubChem (several laboratories)
# GDH-TPI counter-1: counter-screen for M. tuberculosis FBA inhibitors: GDH-TPI coupled enzymes | AID 588335 | GDH-TPI coupled enzyme counterscreen, NADH absorbance | 360,000 tested, 1.2% active | inhibition, % at 4.8 µM; in the data active = inhibition above about 30%;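 note: 0% = DMSO wells and 100% = wells lacking the enzyme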
# Rv3671c protease: Rv3671c (M. tuberculosis) protease inhibition. P9WHR9. inhibition, % at 5.96 µM. 320,000 tested, 0.048% active; in the data active = inhibition above about 38%;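 note: extracellular domain of Rv3671c used as enzyme; 0% = enzyme with DMSO and 100% = no enzyme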
# Target sequence (P9WHR9 whole entry, looked up, the tested form may be a part): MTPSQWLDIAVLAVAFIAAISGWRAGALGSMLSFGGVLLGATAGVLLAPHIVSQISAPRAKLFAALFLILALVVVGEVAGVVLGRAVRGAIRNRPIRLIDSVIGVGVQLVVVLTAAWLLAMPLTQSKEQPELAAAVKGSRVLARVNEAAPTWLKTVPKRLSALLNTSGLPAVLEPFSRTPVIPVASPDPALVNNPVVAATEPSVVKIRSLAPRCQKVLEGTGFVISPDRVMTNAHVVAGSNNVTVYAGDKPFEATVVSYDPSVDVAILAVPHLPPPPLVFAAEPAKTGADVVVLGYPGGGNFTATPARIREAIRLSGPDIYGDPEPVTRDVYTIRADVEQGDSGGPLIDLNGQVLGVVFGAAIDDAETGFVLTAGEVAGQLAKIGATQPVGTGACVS
# Mtb UGM inh: inhibitors of M. tuberculosis UDP-galactopyranose mutase; P9WIQ1; purified UGM, fluorescence polarization probe displacement; inhibition, % at 10 µM; 320,000 tested, 0.06% active; in the data active = inhibition above about 10%, passing the limit was not always enough
# SSB-PriA inh: K. pneumoniae PriA-SSBct interaction inhibition; AID 1272365; AlphaScreen SSBct-PriA binding, biotinylated peptide; inhibition, % at 33 µM; 430,000 tested, 0.6% active; in the data active = inhibition mostly above about 37%, no sharp cut-off; inactive = mostly below about 20%;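 note: plate controls were negative control peptide for no effect and reference peptide for full effect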
# FBA Mtb inh: inhibits M. tuberculosis FBA enzyme; P9WQA3; purified M. tuberculosis FBA, fluorescence read-out; inhibition, % at 1 µM; 360,000 tested, 2.3% active; in the data active = inhibition above about 27%;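 note: 0% = vehicle and 100% = reference inhibitor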
# Mtb bLac sens: beta-lactam sensitization of Mtb H37Rv; M. tuberculosis H37Rv growth with meropenem, percent inhibition; inhibition, % at 25 µM; 330,000 tested, 0.27% active; AID 434955;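 note: growth measured after seven days incubation then overnight dye step; 0% = bacteria only wells and 100% = bacteria with antibiotic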
# Mtb FBA inh conf: confirmation of M. tuberculosis fructose-bisphosphate aldolase inhibitors. shares compounds with FBA Mtb inh. purified M. tuberculosis FBA, fluorescence read-out. inhibition, % at 1 µM. 5,600 tested, 78% active; in the data active = inhibition above about 27%;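 note: 0% = vehicle wells and 100% = reference inhibitor wells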
# GDH-TPI counter-2: GDH-TPI inhibition counter-screen for FBA inhibitors; inhibition, % at 1 µM; 5,600 tested, 81% active; shares compounds with FBA Mtb inh; GDH-TPI coupled enzyme counterscreen, fluorescence; AID 652141; in the data active = inhibition above about 10%
# GDH-TPI dose: counter-screen for M. tuberculosis FBA inhibitors: GDH-TPI dose response; shares compounds with FBA Mtb inh; GDH-TPI coupled enzyme assay, fluorescence, artifact counterscreen; IC50, µM; 170 tested, 79% active
# Numbers without * were called inactive; x = no result given; + = active, no number. Only some compounds are listed: those with a hit (about 3.2% of all), similar ones and a draw of the others. Unless noted, the rule behind the calls is not given here.
SMILES,GDH-TPI counter-1,Rv3671c protease,Mtb UGM inh,SSB-PriA inh,FBA Mtb inh,Mtb bLac sens,Mtb FBA inh conf,GDH-TPI counter-2,others
CCOc1ccc(-n2ccn3c(CC(C)CC(=O)NCc4ccccc4Cl)nnc3c2=O)cc1 (stereo not drawn),x,x,x,-8,x,x,x,x,
COCCn1nnnc1CN(Cc1cc2cc(OC)c(OC)cc2[nH]c1=O)C1CCCC1,4,-1,3,0,39*,3,73*,70*,
COc1ccc(-c2csc(N3CCC(c4ccccc4)C3)n2)cc1 (stereo not drawn),1,4,-4,-7,45*,5,133*,91*,
CCCCC(c1nnnn1CCOC)N1CCN(CC)CC1 (stereo not drawn),9,-5,4,-37,38*,1,91*,62*,
COc1ccc(-c2ccc(S(=O)(=O)N3CCOCC3)cc2)cc1,-8,-8,0,-15,44*,-6,75*,48*,
COC(=O)c1ccncc1N,0,-7,1,-7,47*,-8,7,-4,
CN(c1ccccc1)S(=O)(=O)c1c(-c2ccccc2)csc1C(=O)NCc1ccc(Cl)cc1,x,x,x,-6,x,x,x,x,
O=C(CSc1nc2c(sc3ccccc32)c(=O)n1Cc1ccccc1Cl)c1ccc(Br)cc1,x,x,x,-7,x,x,x,x,
COc1ccc(N2C(=O)CSC2c2cccc(F)c2)cc1 (stereo not drawn),-5,1,1,2,39*,5,181*,154*,
Cc1ccc(NC(=S)NN=Cc2c(C)nn(-c3ccccc3)c2N2CCCC2)cc1,x,x,x,9,x,x,x,x,
O=C(C1CC1)N1CCc2ccc(NS(=O)(=O)c3ccc(Cl)s3)cc21,x,x,x,12,x,x,x,x,
CCc1ccc(-c2nc3ccc(Br)cc3c(C(=O)O)c2C)s1,18,x,2,-9,38*,-2,60*,45*,
Cc1cc(C)nc(SCC(=O)Nc2ccccc2[N+](=O)[O-])n1,18,-6,0,12,3,x,x,x,
NC(=O)c1ccccc1NCC(=O)c1ccc(Cl)cc1,0,4,-2,2,43*,5,159*,124*,
Cc1cc(NCCN2CCOCC2)n2c(nc3ccccc32)c1C#N,6,-4,-2,-4,58*,0,104*,81*,
COc1cc(C(=O)OCC(=O)c2cc(C)n(C)c2C)cc(OC)c1OC,-9,-3,2,7,-7,37,x,x,
O=C(Nc1ccc(Cl)cc1)NC(c1ccccc1)c1ccccc1,x,x,x,-5,x,x,x,x,
CN(C)c1ccc(NC(=O)Nc2ccc3c(c2)c(=O)n(C)n3-c2ccccc2)cc1,-1,x,x,x,1,x,x,x,
COc1ccc(CCNC(=O)c2ccc3c(c2)N(Cc2ccc(F)cc2)CCS3)cc1OC,4,-14,-1,6,72*,2,55*,33*,
CS(=O)(=O)c1ccccc1C(=O)Nc1ccccc1Oc1ccccc1,x,x,x,-5,x,x,x,x,
CN(CCO)C(=O)C1CCN(c2ncc(C(F)(F)F)cc2Cl)CC1,4,-7,0,-4,41*,-6,79*,63*,
CCc1nnc(NS(=O)(=O)c2ccc(NC(=O)c3ccccc3O)cc2)s1,6,0,5,-2,73*,-1,35*,26*,
CCCOC(=O)c1c(N)n(Cc2ccco2)c2nc3ccccc3nc12,x,x,x,-4,x,x,x,x,
CC(C)(C)C1CCc2c(sc3nc(SCC(=O)O)nc(N)c23)C1 (stereo not drawn),-4,-4,0,-2,3,33,x,x,
O=C(CCS(=O)(=O)c1ccccc1)Nc1ccc2c(c1)C(=O)NC2=O,1,-7,-1,-3,50*,-4,+,+,
Cc1ccc(-c2nc3ccc(C)cn3c2CC(=O)N(C)C)cc1,1,-3,-1,-23,52*,3,56*,47*,
